Source: PubChem BioAssay AID2023 (NMMLSC, 2009)
In all, about 320,000 compounds went through this assay and about 1,100 (0.34%) were called active. Shown is part of a subset that was picked to be rich in actives. Values without a mark were called inactive.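 Rule for the calls: active = GFP response vs DMSO above a set limit, about the screen mean plus 3 SD (cut at about 150% in these data); inconclusive = under 70 cell events counted for the yeast strain; inactive = the rest.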

Test: TOR pathway LAP4-GFP level changes – S. cerevisiae, multiplex flow cytometry, MLPCN library, primary screen (AID 2023)
Settings: 3 h, at 10 µM, active compounds read high, median GFP as percent of DMSO wells

SMILES | GFP response vs DMSO
Nc1c(C(=O)c2cccs2)sc2nsc(SCCN3CCCCC3)c12 | 203% (active)
O=c1[nH]c(SCc2cccc(F)c2)nc2ccccc12 | 108%
Cc1cccc(NC(=O)CSc2nnc(CCNC(=O)OC(C)(C)C)o2)c1C | 95.1%
CCCn1nc(C(=O)NNC(=O)CCOc2ccccc2OCC)c2ccccc2c1=O | 217% (active)
O=C(Cc1ccccc1)NC(=S)Nc1ccc(N2CCCCC2)cc1 | 111%
CC(C)(C)Nc1nc(-c2ccccn2)nc2ccccc12 | 90.7%
Oc1cccc(/C=N/Nc2ccc(Cl)nn2)c1O | 89.6%
Cn1c(SCC(=O)Nc2cccc(NC(=O)c3cccs3)c2)nnc1-c1ccncc1 | 94.8%
CCc1noc(C)c1C(=O)Nc1nc2ccc(OC)cc2s1 | 152% (active)
O=C(Nc1ccc(Cl)cc1)c1cccc(OC(=S)N2CCOCC2)c1 | 65.6%
Clc1cccc(CN2COc3c(cc(Cl)c4cccnc34)C2)c1 | 182% (active)
COc1ccc(/C=C(\C#N)c2c[nH]c3ccccc23)cc1 | 97.2%
Brc1ccc(Nc2c3c(nc4ncnn24)CCC3)cc1 | 103%
O=C(NC1CCCC1)C(=O)c1c[nH]c2ccccc12 | 100%
O=C1CCC/C=C\C[C@@H](CC(=O)N(CCO)Cc2ccccc2)C(=O)NCCO1 | 85.9%
Cc1cc(N)n2nc(-c3ccc(C(C)(C)C)cc3)cc2n1 | 77.9%
CCCn1nc(C(=O)NNC(=O)CSCC(=O)Nc2cc(C)on2)c2ccccc2c1=O | 91.7%
CCN(c1ccccc1)S(=O)(=O)c1cc2c(cc1C)n(C)c(=O)c(=O)n2C | 99.4%
Cc1cc2ccccc2n1CCNC(=O)COc1ccc2ccccc2c1 | 112%
CCN(CC)c1ccc2cc(C(=O)O)c(=O)oc2c1 | 157% (active)
O=C(/C=C/c1ccc(Cl)c([N+](=O)[O-])c1)c1cccnc1 | 236% (active)

SMILES | GFP response vs DMSO
CCC(C)Sc1nnc(-c2c[nH]c3ccccc23)n1CCOC (stereo unspecified) | 90.4%
Cc1cccc(NC(=O)c2ccc([N+](=O)[O-])o2)c1 | 151% (active)
Oc1ccc2ccccc2c1N=Nc1nccs1 | 165% (active)
COc1ccc(OCc2cc(C(=O)N3CCCC3)no2)c2ccccc12 | 85.3%
CCN1/C(=C/c2ccc3ccc(C)cc3[n+]2CC)Sc2ccccc21 | 319% [may fluoresce green] (active)
NC(=O)c1ccccc1N=Cc1ccc2ccccc2c1 | 88.2%
O=S(=O)(c1ccc2ccccc2c1)N1CCN(S(=O)(=O)N2CCOCC2)CC1 | 87%
CC(C)(C)OC(=O)C[C@@H]1C/C=C\C[C@@H](CC(=O)N[C@H](CO)Cc2ccccc2)C(=O)NC[C@@H](c2ccccc2)OC1=O | 83%
C=CCC1(CC=C)CCCN1C(=O)CC1C(=O)NCCN1Cc1ccccc1OC (stereo unspecified) | 93%
CC(=O)NCCC(=O)Nc1cc(S(=O)(=O)N2CCCCC2)ccc1Oc1cccc(C)c1 | 87.1%
COc1ccc(C)cc1NC(=O)CSc1cccc[n+]1[O-] | 99.3%
COc1ccccc1N(CCOc1ccccc1)S(=O)(=O)c1ccccc1 | 103%
CC(C)c1ccc(NC2CCCN(C(=O)c3ccncc3)C2)cc1 (stereo unspecified) | 93.3%
Cc1ccc(NC(=O)Cn2c(=O)n(CCC(=O)NC3CCN(Cc4ccccc4)CC3)c(=O)c3ccccc32)cc1 | 94.3%
O=c1[nH]c2ccccc2n2c(-c3ccccc3)nnc12 | 87.9%
O=C(CSc1ncn[nH]1)Nc1ccc(Br)cc1Br | 93.9%
Clc1ccccc1CSc1nnc(-c2ccco2)c(-c2ccco2)n1 | 186% (active)
Cc1ccc(NC(=O)N2CCSc3ccccc32)cc1 | 96.8%
C=CCOc1ccc(Cl)cc1CNCCCN1CCOCC1 | 91.3%
Oc1ccc(Br)cc1C=Nc1ccc2[nH]ncc2c1 | 93.5%
O=C(CC1SC(=Nc2ccccc2F)N(CCN2CCOCC2)C1=O)Nc1ccc(F)cc1F (stereo unspecified) | 126%

SMILES | GFP response vs DMSO
CC(=O)c1c(C)n([O-])c2ccccc2[n+]1=O | 99.9%
Cc1ccc2nc(C)cc(N/N=C/c3ccc(F)cc3)c2c1 | 103%
O=C(c1ccccc1)c1ccc(C(=O)N2CCN(c3ccccc3)CC2)cc1 | 78.1%
CCN1/C(=C\c2ccc3ccccc3[n+]2CC)Sc2cc(C)ccc21 | 501% [may fluoresce green] (active)
O=C(Nc1cccnc1)c1ccc(Cl)c([N+](=O)[O-])c1 | 119%
Cc1cc(C)nc(SCC(=O)c2ccc(Cl)cc2)n1 | 91.3%
CCOc1ccc(/C=N/NC(N)=S)cc1 | 109%
O=C(CN1CCCSc2ccccc21)N1CCN(S(=O)(=O)c2cccc(F)c2)CC1 | 110%
O=C(OC1CCOC1=O)c1cccc(S(=O)(=O)Nc2ccc(F)cc2)c1 (stereo unspecified) | 95.1%
Cc1cccc([C@@H]2[C@@H]3C(=O)N(Cc4ccccc4)C(=O)[C@@H]3[C@]3(C)C(=O)N(c4ccc(Br)cc4)C(=O)N23)c1 | 98.8%
COc1ccc(N2CCN(S(=O)(=O)c3cc(Br)cnc3N)CC2)cc1 | 100%
Cc1ccc(Oc2nc(-c3ccccn3)nc3ccccc23)cc1 | 151% (active)
COc1cc(OC)cc(/C(N)=N/O)c1 | 114%
CCn1c(=O)c([N+](=O)[O-])c(NCc2ccc3c(c2)OCO3)c2ccccc21 | 101%
C#CCOCCOCCOCCNc1nc(N2CCN(C(=O)CCCCCCCCCCNC(=O)Cn3cc(CCCCCN)nn3)CC2)nc(N2CCN(C(=O)CCCCCCCCCCNC(=O)[C@H](CO)n3cc(CCCSC)nn3)CC2)n1 | 118%
Cc1cccc(C)c1NC(=O)C(c1ccccc1)N1CC(=O)Nc2ccccc21 (stereo unspecified) | 90.5%
COc1ccc(C(=O)NC(=S)NNC(=O)c2c(-c3ccccc3)noc2C)cc1 | 102%
Cc1ccc(C(=O)Nc2ccn(C)n2)cc1 | 101%
Cc1ccc(C(=O)NNC(=O)C(C)Oc2ccc3ccccc3c2)o1 (stereo unspecified) | 104%
